Experimental data: PubChem BioAssay AID1159580 (chemical genetic matrix, 2015)
Screen size: about 5,500 compounds; about 2,000 (36%) were called active. Roughly 18% stayed inconclusive and do not appear here. Some of the results follow. Unmarked numbers belong to inactive results. No stated cut-off is given here; in the data, active means normalized growth mostly below about 0.91 (no sharp cut-off); inconclusive means no clear call, values can overlap the other calls; inactive means mostly above about 0.92.

Experiment: chemical genetic growth profiling, strain panel (AID 1159580);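 further: tested at 20 µM; growth read once vehicle control cultures reached saturation at 30 °C; 1 = growth at the plate median or of vehicle wells; lower values mean less growth of the strain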
Details: growth OD

## O=c1oc2cc(O)ccc2s1
S. cerevisiae deletion strains, locus YJR043C, strain POL32, active compounds read low
  normalized growth: 0.962
S. cerevisiae deletion strains, locus YJR075W, strain HOC1, active compounds read low
  normalized growth: 0.958
S. cerevisiae deletion strains, locus YKL009W, strain mrt4, active compounds read low
  normalized growth: 0.952
S. cerevisiae deletion strains, locus YKL068W, active compounds read low
  normalized growth: 0.995
S. cerevisiae deletion strains, locus YKL085W, strain MDH1 (second series), active compounds read low
  normalized growth: 0.975
S. cerevisiae deletion strains, locus YKL085W, strain MDH1, active compounds read low
  normalized growth: 0.975
S. cerevisiae deletion strains, locus YKL160W, strain elf1, active compounds read low
  normalized growth: 0.99
S. cerevisiae deletion strains, locus YKL190W, strain CNB1, active compounds read low
  normalized growth: 1
S. cerevisiae deletion strains, locus YKR001C, strain vps1, active compounds read low
  normalized growth: 0.894 (active)
S. cerevisiae deletion strains, locus YKR026C, strain gcn3, active compounds read low
  normalized growth: 1.01
S. cerevisiae deletion strains, locus YKR091W, strain srl3, active compounds read low
  normalized growth: 1.01
S. cerevisiae deletion strains, locus YLL001W, strain dnm1, active compounds read low
  normalized growth: 0.974
S. cerevisiae deletion strains, locus YLL026W, active compounds read low
  normalized growth: 0.99
S. cerevisiae deletion strains, locus YLL041C, strain sdh2, active compounds read low
  normalized growth: 1.02
S. cerevisiae deletion strains, locus YLR027C, strain aat2, active compounds read low
  normalized growth: 0.983
S. cerevisiae deletion strains, locus YLR039C, strain RIC1, active compounds read low
  normalized growth: 0.909
S. cerevisiae deletion strains, locus YLR058C, strain SHM2, active compounds read low
  normalized growth: 0.983
S. cerevisiae deletion strains, locus YLR102C, strain apc9, active compounds read low
  normalized growth: 0.963
S. cerevisiae deletion strains, locus YLR221C, strain rsa3, active compounds read low
  normalized growth: 0.971
S. cerevisiae deletion strains, locus YLR258W, strain gsy2, active compounds read low
  normalized growth: 1
S. cerevisiae deletion strains, locus YLR262C, strain YPT6 (second series), active compounds read low
  normalized growth: 0.965
S. cerevisiae deletion strains, locus YLR262C, strain YPT6, active compounds read low
  normalized growth: 0.981
S. cerevisiae deletion strains, locus YLR268W, strain sec22, active compounds read low
  normalized growth: 0.903
S. cerevisiae deletion strains, locus YLR320W, strain mms22, active compounds read low
  normalized growth: 0.962
S. cerevisiae deletion strains, locus YLR330W, strain CHS5, active compounds read low
  normalized growth: 0.982
S. cerevisiae deletion strains, locus YLR342W, strain FKS1 (second series), active compounds read low
  normalized growth: 0.956
S. cerevisiae deletion strains, locus YLR342W, strain FKS1, active compounds read low
  normalized growth: 1
S. cerevisiae deletion strains, locus YLR357W, strain rsc2, active compounds read low
  normalized growth: 0.995
S. cerevisiae deletion strains, locus YLR370C, strain arc18, active compounds read low
  normalized growth: 0.999
S. cerevisiae deletion strains, locus YLR371W, strain rom2, active compounds read low
  normalized growth: 0.965
S. cerevisiae deletion strains, locus YLR384C, strain iki3, active compounds read low
  normalized growth: 1.02
S. cerevisiae deletion strains, locus YLR418C, strain cdc73, active compounds read low
  normalized growth: 0.929
S. cerevisiae deletion strains, locus YML016C, strain PPZ1, active compounds read low
  normalized growth: 0.98
S. cerevisiae deletion strains, locus YML032C, strain rad52, active compounds read low
  normalized growth: 0.858 (active)
S. cerevisiae deletion strains, locus YML120C, strain ndi1, active compounds read low
  normalized growth: 0.994
S. cerevisiae deletion strains, locus YML124C, strain tub3, active compounds read low
  normalized growth: 0.962
S. cerevisiae deletion strains, locus YMR058W, strain fet3, active compounds read low
  normalized growth: 0.967
S. cerevisiae deletion strains, locus YMR078C, strain ctf18, active compounds read low
  normalized growth: 0.95
S. cerevisiae deletion strains, locus YMR125W, strain sto1, active compounds read low
  normalized growth: 1.12 [resistant] (active)
S. cerevisiae deletion strains, locus YMR129W, active compounds read low
  normalized growth: 1
S. cerevisiae deletion strains, locus YMR205C, strain PFK2, active compounds read low
  normalized growth: 0.969
S. cerevisiae deletion strains, locus YMR223W, strain ubp8, active compounds read low
  normalized growth: 0.96
S. cerevisiae deletion strains, locus YMR231W, strain pep5, active compounds read low
  normalized growth: 1.03
S. cerevisiae deletion strains, locus YMR263W, strain SAP30, active compounds read low
  normalized growth: 0.956
S. cerevisiae deletion strains, locus YMR307W, strain GAS1, active compounds read low
  normalized growth: 0.946
S. cerevisiae deletion strains, locus YNL067W, strain RPL9B, active compounds read low
  normalized growth: 0.926
S. cerevisiae deletion strains, locus YNL071W, strain lat1, active compounds read low
  normalized growth: 1.01
S. cerevisiae deletion strains, locus YNL128W, strain TEP1, active compounds read low
  normalized growth: 0.962
S. cerevisiae deletion strains, locus YNL153C, strain GIM3, active compounds read low
  normalized growth: 0.948
S. cerevisiae deletion strains, locus YNL209W, strain ssb2, active compounds read low
  normalized growth: 1
S. cerevisiae deletion strains, locus YNL233W, strain BNI4, active compounds read low
  normalized growth: 0.955
S. cerevisiae deletion strains, locus YNL248C, strain rpa49, active compounds read low
  normalized growth: 1.04
S. cerevisiae deletion strains, locus YNL250W, strain rad50, active compounds read low
  normalized growth: 0.941
S. cerevisiae deletion strains, locus YNL271C, strain bni1, active compounds read low
  normalized growth: 0.939
S. cerevisiae deletion strains, locus YNL298W, strain CLA4, active compounds read low
  normalized growth: 0.917
S. cerevisiae deletion strains, locus YNL307C, strain MCK1, active compounds read low
  normalized growth: 0.959
S. cerevisiae deletion strains, locus YNL322C, strain KRE1 (second series), active compounds read low
  normalized growth: 1.01
S. cerevisiae deletion strains, locus YNL322C, strain KRE1, active compounds read low
  normalized growth: 0.99
S. cerevisiae deletion strains, locus YNR049C, strain mso1, active compounds read low
  normalized growth: 0.999
S. cerevisiae deletion strains, locus YNR052C, strain pop2, active compounds read low
  normalized growth: 0.966
S. cerevisiae deletion strains, locus YOL006C, strain TOP1, active compounds read low
  normalized growth: 0.908
S. cerevisiae deletion strains, locus YOL012C, strain htz1
  normalized growth: 1.09
S. cerevisiae deletion strains, locus YOL147C, strain pex11, active compounds read low
  normalized growth: 0.964
S. cerevisiae deletion strains, locus YOR001W, strain rrp6, active compounds read low
  normalized growth: 0.994
S. cerevisiae deletion strains, locus YOR061W, strain CKA2, active compounds read low
  normalized growth: 0.984
S. cerevisiae deletion strains, locus YOR069W, strain VPS5, active compounds read low
  normalized growth: 0.984
S. cerevisiae deletion strains, locus YOR070C, strain gyp1, active compounds read low
  normalized growth: 1.01
S. cerevisiae deletion strains, locus YOR080W, strain dia2, active compounds read low
  normalized growth: 1.02
S. cerevisiae deletion strains, locus YOR083W, strain WHI5, active compounds read low
  normalized growth: 0.931
S. cerevisiae deletion strains, locus YOR106W, strain vam3, active compounds read low
  normalized growth: 0.972
S. cerevisiae deletion strains, locus YOR136W, strain idh2, active compounds read low
  normalized growth: 0.972
S. cerevisiae deletion strains, locus YOR144C, strain elg1, active compounds read low
  normalized growth: 0.966
S. cerevisiae deletion strains, locus YOR184W, strain ser1, active compounds read low
  normalized growth: 0.91
S. cerevisiae deletion strains, locus YOR265W, strain rbl2, active compounds read low
  normalized growth: 0.994
S. cerevisiae deletion strains, locus YOR270C, strain vph1, active compounds read low
  normalized growth: 0.943
S. cerevisiae deletion strains, locus YOR290C, strain snf2, active compounds read low
  normalized growth: 0.992
S. cerevisiae deletion strains, locus YOR316C, strain cot1, active compounds read low
  normalized growth: 0.968
S. cerevisiae deletion strains, locus YPL051W, strain arl3, active compounds read low
  normalized growth: 0.999
S. cerevisiae deletion strains, locus YPL055C, strain LGE1, active compounds read low
  normalized growth: 1
S. cerevisiae deletion strains, locus YPL078C, strain atp4, active compounds read low
  normalized growth: 0.987
S. cerevisiae deletion strains, locus YPL106C, strain sse1, active compounds read low
  normalized growth: 1.02
S. cerevisiae deletion strains, locus YPL240C, strain hsp82, active compounds read low
  normalized growth: 1.02
S. cerevisiae deletion strains, locus YPL241C, strain CIN2, active compounds read low
  normalized growth: 0.989
S. cerevisiae deletion strains, locus YPR119W, strain clb2, active compounds read low
  normalized growth: 0.967
S. cerevisiae deletion strains, locus YPR141C, strain kar3, active compounds read low
  normalized growth: 0.933
S. cerevisiae deletion strains, locus YPR163C, strain tif3, active compounds read low
  normalized growth: 0.965
S. cerevisiae deletion strains, locus YPR167C, strain met16, active compounds read low
  normalized growth: 0.965
S. cerevisiae deletion strains, strain wtn01, active compounds read low
  normalized growth: 0.876 (active)
S. cerevisiae strains, strain wild type, active compounds read low
  normalized growth: 0.978
